In all, about 39,000 sequences were measured (“fluorescence intensity (a.u.)”: median about 4,300, highest 2% from about 39,000 on). The sample holds the highest values, similar sequences and a random draw of the others, so the mix is not that of the screen.
What follows are sequences tested against T1, OsSMF1 (Oryza sativa, UniProt Q6ZLB0 1-436) (assay: protein-binding microarray (RPBM); PBS, 2% BSA, 51.3 ng/ul salmon testes DNA, 50 uM zinc acetate, 200 nM TF, 25 C, 1 h; high values mean tight binding). Details: protein: recombinant; tags: N-terminal polyhistidine and DsRed monomer fusion (pET32a); chain copies: 2; label: CyDye5-dUTP incorporated in the synthesized complementary strand; 3' TTTTT single-stranded linker to array surface; dsDNA, one strand shown.
T1 sequence: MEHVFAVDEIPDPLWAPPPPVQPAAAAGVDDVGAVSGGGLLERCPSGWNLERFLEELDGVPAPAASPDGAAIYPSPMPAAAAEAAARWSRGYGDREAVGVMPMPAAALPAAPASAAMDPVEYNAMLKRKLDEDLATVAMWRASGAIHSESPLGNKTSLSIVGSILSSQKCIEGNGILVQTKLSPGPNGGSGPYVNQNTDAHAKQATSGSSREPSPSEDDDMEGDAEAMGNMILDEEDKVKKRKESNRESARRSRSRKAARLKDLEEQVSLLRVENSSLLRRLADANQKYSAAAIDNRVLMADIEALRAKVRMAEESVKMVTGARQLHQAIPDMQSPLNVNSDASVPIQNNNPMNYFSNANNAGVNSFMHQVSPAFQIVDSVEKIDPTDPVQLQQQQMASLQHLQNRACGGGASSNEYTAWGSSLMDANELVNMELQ
In short: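 For the binding signal, per-feature fluorescence intensity was read in arbitrary units on an Axon 4000B scanner. Before scanning, a 2% BSA-blocked custom Agilent array made double-stranded with Cy5-dUTP was washed after 1 h at 25 °C with 200 nM protein and 50 µM zinc acetate. The proteins were Ni–NTA-purified transcription factors with N-terminal polyhistidine and DsRed fusions, expressed in E. coli BL21-CodonPlus.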
For “GCGGTCGGGCCGGCCCAGGAAATACCAGGCGACGTGGCGGCGGAGTCACCTAGTGCAG”, the binding signal was 8410 fluorescence intensity (a.u.). For “TCCATGGCGCCACACGTCACCACCTTCTCACACCCTCGTCCGGAGTCACCTAGTGCAG”, the binding signal was 18400 fluorescence intensity (a.u.). For “GGTCCGGTGTGACACTGTGACCCCGCCGTAACCCCGTAACCGGAGTCACCTAGTGCAG”, the binding signal was 4060 fluorescence intensity (a.u.). “AATTATGTTTTATAAGACGTTAGCATTTAAACTACAATCCCGGAGTCACCTAGTGCAG” was tested, and the binding signal was 55600 fluorescence intensity (a.u.). “CTATATATGTGACGCTGACGTTCCTCATCTCCCAAGCTGCCGGAGTCACCTAGTGCAG” was tested, and the binding signal was 7040 fluorescence intensity (a.u.). For “TCACATGATGTCTTGGATGTTGTGTAGAAATTCTCTTTCCCGGAGTCACCTAGTGCAG”, the binding signal was 3560 fluorescence intensity (a.u.). “GTTTATACCTATAAAGTTTCTATATTAAAAGTTTACGTGTCGGAGTCACCTAGTGCAG” was tested, and the binding signal was 3490 fluorescence intensity (a.u.). “ACCTTCTAGACAAGGGTATGATGACATGTACCGATCCCAACGGAGTCACCTAGTGCAG” was tested, and the binding signal was 6680 fluorescence intensity (a.u.). In the case of “GAAAGCTAGAAGAGAAATTGACCTGGATTGAGTTTTGTGCCGGAGTCACCTAGTGCAG”, the binding signal is reported as 4170 fluorescence intensity (a.u.). For “CCCTCAAGGGCTCAAAACACTCAAACAGTTCTACATATATCGGAGTCACCTAGTGCAG”, the binding signal was 57600 fluorescence intensity (a.u.). In the case of “CCCTTGTCCATCCGCCAACGCCACGTCACCTCCTCCGCTACGGAGTCACCTAGTGCAG”, the binding signal is reported as 52100 fluorescence intensity (a.u.). With “AGTACATAATTACGCACATGTGACACACACCACACATACTCGGAGTCACCTAGTGCAG” the binding signal was 3140 fluorescence intensity (a.u.). With “GCAACCACCGTGACGCCGCCGCGCGCCCACTGGAACACGTCGGAGTCACCTAGTGCAG” the binding signal was 5010 fluorescence intensity (a.u.). In the case of “CTTCTTCGGGCCTTCTTTCAGAACTTTGGGTGGGCCTCACCGGAGTCACCTAGTGCAG”, the binding signal is reported as 64300 fluorescence intensity (a.u.). In the case of “TGAACACGAACGCGACGCTTCTTCTGTCACGTACGCCCGTCGGAGTCACCTAGTGCAG”, the binding signal is reported as 3200 fluorescence intensity (a.u.). “ATATAGATCATCATCAAGACTACGTATTATTCACTATTCACGGAGTCACCTAGTGCAG” was tested, and the binding signal was 3160 fluorescence intensity (a.u.). For “CTGCACTACGCCGCAGACGAACTGACGTGGTCGTATAAAACGGAGTCACCTAGTGCAG”, the binding signal was 5790 fluorescence intensity (a.u.). “GAGATTTGATGACTGGGATGCCACATGGACACCACGACAGCGGAGTCACCTAGTGCAG” was tested, and the binding signal was 13300 fluorescence intensity (a.u.). With “AAATAAATAGGGAATTTAACCTTGCCACGTCACCGATCCGCGGAGTCACCTAGTGCAG” the binding signal was 48100 fluorescence intensity (a.u.). “TAGCAAGAGACCTTGTTGAGCATGTCATCAATGTCAAGTGCGGAGTCACCTAGTGCAG” was tested, and the binding signal was 4150 fluorescence intensity (a.u.). For “TTCTTATTGTCTTAGCTACAAACGATCCATACAAACATTGCGGAGTCACCTAGTGCAG”, the binding signal was 4240 fluorescence intensity (a.u.). In the case of “AGCAAAGCTGCCAGAGCACGGCACAGCACACAGGTGACGGCGGAGTCACCTAGTGCAG”, the binding signal is reported as 3450 fluorescence intensity (a.u.). With “AAAGCCGCACACGTGTTTCCCGCGACCGCGCCACGTCACCCGGAGTCACCTAGTGCAG” the binding signal was 46700 fluorescence intensity (a.u.). In the case of “TCGATTTACTGACAAAATTGTATCCCAAAACAATGGCTTACGGAGTCACCTAGTGCAG”, the binding signal is reported as 33700 fluorescence intensity (a.u.). In the case of “AGAAGGGGAGAAAAGGAAACCGATCTCGGTCATGGCCACGCGGAGTCACCTAGTGCAG”, the binding signal is reported as 50900 fluorescence intensity (a.u.). “ATAGGGTGAGAAAGCACCTCGTTTTCCACGCGCACGCTTCCGGAGTCACCTAGTGCAG” was tested, and the binding signal was 3330 fluorescence intensity (a.u.). With “AGGATTTCATGTGTTTTGGTTAACATATTCATGTGTGTCTCGGAGTCACCTAGTGCAG” the binding signal was 3500 fluorescence intensity (a.u.). For “TTTGAAAATAATACTCCCTCCGTTTCATAATATAAGTGATCGGAGTCACCTAGTGCAG”, the binding signal was 3260 fluorescence intensity (a.u.). “TTATTTATAACTGATCTAATAGCCAATTCACACAATAATTCGGAGTCACCTAGTGCAG” was tested, and the binding signal was 13700 fluorescence intensity (a.u.). For “GTTATCGTCATTACGTCAATACGTGTTTTCGAAAATAATTCGGAGTCACCTAGTGCAG”, the binding signal was 4860 fluorescence intensity (a.u.). In the case of “GCAGCCACGACGCCCGCCAATGCTGCCGCCGCCATCGATGCGGAGTCACCTAGTGCAG”, the binding signal is reported as 5300 fluorescence intensity (a.u.). “ACACATGGAACTTGTGCCATATATCTGTAGGTGTGAAAATCGGAGTCACCTAGTGCAG” was tested, and the binding signal was 41300 fluorescence intensity (a.u.). “AATGTAAGTCATTCTAGCATTTCTCATTAACATCAATATGCGGAGTCACCTAGTGCAG” was tested, and the binding signal was 3240 fluorescence intensity (a.u.). “ATTATGAGCCATGATTCTCTCATCATGCAATGTCCCAGCACGGAGTCACCTAGTGCAG” was tested, and the binding signal was 22100 fluorescence intensity (a.u.). For “TAAGCGCCACATCAGTGCCACGTCGGATGAAGACCGAGTCCGGAGTCACCTAGTGCAG”, the binding signal was 25000 fluorescence intensity (a.u.). For “AATCGCGAGATATCCACGTGAGATTGCGCAGCGAGACGCGCGGAGTCACCTAGTGCAG”, the binding signal was 5140 fluorescence intensity (a.u.). “CCGTATACATAGCTAGCTGTCTGTGATGCATGCATGGTCACGGAGTCACCTAGTGCAG” was tested, and the binding signal was 44200 fluorescence intensity (a.u.). “GGGCGGAGCGGGGCGGAGGGAGAGGAGGGAGAGGAGGGAGCGGAGTCACCTAGTGCAG” was tested, and the binding signal was 4920 fluorescence intensity (a.u.). With “TTATATATCCCTGATAGCTGATTAGTTGGCACATCAGCATCGGAGTCACCTAGTGCAG” the binding signal was 3210 fluorescence intensity (a.u.). In the case of “GAATCCATCGACACGTTTCTTTCGTCAGAACAGTGTCCGTCGGAGTCACCTAGTGCAG”, the binding signal is reported as 3420 fluorescence intensity (a.u.). “CATCCACGTGGTGCCGCACCTAACCAGCGTAGCAGTTGCTCGGAGTCACCTAGTGCAG” was tested, and the binding signal was 5710 fluorescence intensity (a.u.). In the case of “TGGGCCGTGATTGAGGCCTATATATACGTGGCCTGACAAACGGAGTCACCTAGTGCAG”, the binding signal is reported as 4000 fluorescence intensity (a.u.). “CGTCCAAATATTATTTCCTGCGCGTGGTTTACAAAAGAGGCGGAGTCACCTAGTGCAG” was tested, and the binding signal was 47300 fluorescence intensity (a.u.). “TCAGGATGACTCGAAGTCGAATCCGCGTAATACGCTGGCGCGGAGTCACCTAGTGCAG” was tested, and the binding signal was 3370 fluorescence intensity (a.u.). “AGTTGTGATGTCGCCACGTTGGCGGCCGGCGACTGCGCCACGGAGTCACCTAGTGCAG” was tested, and the binding signal was 12000 fluorescence intensity (a.u.). “CGGTATCGACGCAGCGTCTGAATGCAAGGGCCCGTGGTCACGGAGTCACCTAGTGCAG” was tested, and the binding signal was 27400 fluorescence intensity (a.u.). For “TCCTCCCATCTCTCTCTCTTTTGCCCACACTCTTTTCACACGGAGTCACCTAGTGCAG”, the binding signal was 5660 fluorescence intensity (a.u.). With “TTAACAGTTGGTTACTAGTCCTAATTAATTCAGTAGCAATCGGAGTCACCTAGTGCAG” the binding signal was 4700 fluorescence intensity (a.u.). For “TCCGCGGCTCCGCGCTCTCCCCTCGCCGGTGTCACCGCTCCGGAGTCACCTAGTGCAG”, the binding signal was 3390 fluorescence intensity (a.u.). In the case of “AACGTCAAGTACTCACGTGGTCCACGAATATTTAAGCCTACGGAGTCACCTAGTGCAG”, the binding signal is reported as 4480 fluorescence intensity (a.u.). “CCCTAGTCTCCTCCCTTGTACATAGGCAAATCCATACGCACGGAGTCACCTAGTGCAG” was tested, and the binding signal was 3640 fluorescence intensity (a.u.). With “ACCTGTGGACTTGCACGGTAACGTAGCACAATCTTCAAAGCGGAGTCACCTAGTGCAG” the binding signal was 3810 fluorescence intensity (a.u.). With “CGGTGGCGGGAACATGTGGGCGGTGGCAGGAGTGCAGGTGCGGAGTCACCTAGTGCAG” the binding signal was 3810 fluorescence intensity (a.u.). For “ACCAGTACGCATAGCATCATGTTGTTCCTGTGAAAGCATCCGGAGTCACCTAGTGCAG”, the binding signal was 3460 fluorescence intensity (a.u.).

From paper PMC7819943, “Rice protein-binding microarrays: a tool to detect cis-acting elements near promoter regions in rice”
